KKLEB tox = reduces viability of KKLEB cystic fibrosis airway cells | KKLEB CF airway cells viability, ATPlite luminescence, overnight; hits give low values; cells stimulated with P. aeruginosa culture filtrate | activity change (cytotoxicity), % at 5 µM | actives 0.36% (n = 360,000) | AID 602141;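 active = corrected activity change at or below -50% at 5 µM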
Peg3 promoter = reduces Peg3 promoter-driven luciferase expression in HeLa | HeLa PEG-Prom luciferase reporter, luminescence, overnight | inhibition, % at 20 µM | actives 1.7% (n = 360,000);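 active = inhibition of at least 50% at 20 µM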
CF NFkB inh = blocks PAF-induced NF-kB reporter in cystic fibrosis cells; KKLEB NF-kB-GFP reporter, GFP fluorescence overnight; inhibition, % at 5 µM; actives 0.86% (n = 360,000);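 active = at least 50% inhibition at 5 µM, scaled per plate between neutral and stimulator controls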;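 note: PAF is a Pseudomonas aeruginosa culture filtrate used as stimulus; plate controls were PAF-stimulated DMSO wells for no effect and unstimulated DMSO wells for full effect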
HIF-2a block = inhibitors of HIF-2a | actives 0.72% (n = 360,000) | AID 624352 | inhibition, % at 18.8 µM | 786-0 RCC cells HIF-2a reporter, luciferase luminescence, overnight;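 active = inhibition of the luminescence signal of 40% or more relative to plate controls, in a single-dose primary screen at 18.75 µM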
Shn3 3UTR inh = Schnurri-3 reporter inhibition in Clone20 osteoblasts | actives 0.52% (n = 360,000) | AID 588674 | inhibition, % at 12.5 µM | Clone20 osteoblast Shn3 3'UTR firefly luciferase, 24 h;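 active = mean inhibition of at least 75% with every replicate also reaching 75%; inconclusive = mean inhibition at least 75% but some replicate below; inactive = mean inhibition below 75%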;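 note: 0% = median of neutral control wells and 100% = pilot-screen positive control compound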
LMP1 NFkB inh = reduces LMP1-driven NF-kappaB luciferase signal; inhibition, % at 12.5 µM; LMP1-induced NF-kappaB luciferase reporter cells, luminescence; actives 0.69% (n = 350,000); AID 504558; in the data active = inhibition above about 41%; inconclusive = no clear call, values can overlap the other calls;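 note: 0% = neutral control wells and 100% = reference inhibitor control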
Active calls of the source: *; ? = inconclusive; . = no result shown. This is a sample that favours compounds with a hit; in the whole collection about 2.9% have one here.

SMILES | KKLEB tox | Peg3 promoter | CF NFkB inh | HIF-2a block | Shn3 3UTR inh | LMP1 NFkB inh
Cc1noc(NS(=O)(=O)c2ccc(NC(=O)Cc3ccc([N+](=O)[O-])cc3)cc2)c1C | 0 | -1 | -15 | 7 | -4 | 5
CCOc1cc(C(=O)Nc2cc(C)ccn2)cc(OCC)c1OCC | 2 | 20 | -18 | 10 | 3 | -9
CC(NCC(O)COCCC12CC3CC(CC(C3)C1)C2)c1ccccc1 (centres undefined) | -18 | 104* | 8 | 2 | -9 | -1
Cc1c(Cl)cccc1NC(=O)Nc1c(C)n(C)n(-c2ccccc2)c1=O | 5 | 6 | -19 | 13 | -12 | -7
CCOc1cc(C(=O)OC(C)C(=O)Nc2ncc(Cl)cc2Cl)ccc1OCC(=O)N1CCOCC1 (centres undefined) | -10 | 7 | 11 | 20 | 0 | 61*
Cc1ccc(CNc2nc(NCC3CC3)nc3ccsc23)c(C)c1 | -17 | 77* | 29 | 19 | 83 | .
Cn1c2ccccc2c(=O)c2ccc(C#CC3(N)CCCCC3)cc21 | -20 | 52* | -7 | -100 | -60 | 1
OC(CCc1ccncc1)COc1ccccc1 (centres undefined) | 1 | 19 | 15 | 15 | 26 | -1
c1ccc(CNc2c3ccccc3nc3ccccc23)cc1 | -29 | 97* | -85 | 44* | 69 | -54
COc1ccc2cc3cc(C(=O)Nc4ccccc4N4CCN(C)CC4)oc3nc2c1 | -22 | 115* | 12 | 55* | 14 | 0
COc1ccc(OC(=O)C(C)N2C(=O)c3ccccc3C2=O)cc1 (centres undefined) | 1 | 5 | 15 | 17 | -10 | 8
COc1ccc(C(=O)NC(=S)NNC(=O)[C@H]2C[C@@H]2c2ccccc2)cc1OC | -15 | 61* | 10 | 21 | 65 | -28
Cc1ccc(/C=N/Nc2ccnc3cc(Cl)ccc23)c(C)c1 | -36 | 111* | -16 | 8 | 4 | 5
CC(C)Oc1ccc(C(CCN)C2CCCCC2)cc1 (centres undefined) | -26 | 105* | 21 | 31 | 77 | 6
N#CNC(=Nc1cccc(F)c1)SCc1ccccc1F | 10 | 74* | 22 | -14 | 18 | -4
CCOC(=O)C1CCCN(C(=O)C(CCSC)NC(=O)COc2ccccc2)C1 (centres undefined) | 0 | 11 | 11 | 1 | -19 | -8
Cc1nc(NC(=O)c2ccco2)sc1-c1csc(Nc2ccc(Cl)cc2Cl)n1 | -7 | -3 | 22 | -41 | -17 | -14
COc1ccc(Nc2nc(N)c([N+](=O)[O-])c(N3CCOCC3)n2)cc1 | -7 | 13 | 6 | -16 | -10 | -4
O=C(O)c1ccccc1-c1ccccc1C(=O)Nc1cccc(O)c1 | 8 | -2 | 12 | 11 | -10 | 8
COc1ccc(C(=O)NCCN2CCCC2)cc1 | 10 | 18 | -10 | 16 | -5 | 1
Cc1noc(C)c1C(=O)N1CCC1(C)C(=O)NS(=O)(=O)c1ccc(Cl)cc1 (centres undefined) | 4 | 2 | 16 | 8 | 8 | .
O=C(Nc1ccc(S(=O)(=O)N2CCOCC2)cc1)c1cc(-c2cc(Cl)ccc2O)n[nH]1 | -44 | 86* | 23 | -3 | 40 | -5
CN(CC(=O)Nc1cccc(F)c1)C(=O)c1cc(-c2cccs2)nn1-c1ccccc1 | 4 | 56* | -6 | 9 | -1 | -1
CCS(=O)(=O)c1nc(S(=O)(=O)c2ccc(Cl)cc2)c(NCCN2CCOCC2)s1 | 9 | -2 | 5 | -6 | 7 | 8
COc1ccc(S(=O)(=O)NNC(=O)C2Cc3c(ccc4ccccc34)O2)cc1 (centres undefined) | 2 | 11 | 5 | 13 | 61 | 44*
SMILES | KKLEB tox | Peg3 promoter | CF NFkB inh | HIF-2a block | Shn3 3UTR inh | LMP1 NFkB inh
CCCCCn1c2c(c(=N)c3ccccc31)CCC2 | 17 | 8 | -54 | 5 | 68 | 8
C[C@@H](NCCc1ccc(O)cc1)[C@@H](O)c1ccc(O)cc1 | 21 | -5 | 26 | 23 | 8 | 9
COC(=O)[C@]12CCCCC=C1N(Cc1cccc3ccccc13)C(=O)[C@H](CC(=O)NCC13CC4CC(CC(C4)C1)C3)C2 | . | . | . | 3 | . | .
CC(C)(C)[C@@H]1CCC(=O)N(CC[C@H](Sc2ccc(Br)cc2)c2ccccc2)CC1 | -16 | 16 | 38 | -3 | 23 | 2
COC(C(=O)N1CCC(n2nccc2NC(=O)C2CC2)CC1)c1ccccc1 (centres undefined) | -4 | -117 | 10 | -138 | -27 | -15
CCC(=O)Nc1cccc(C(=O)/C=C/c2ccc(F)cc2)c1 | 0 | 100* | 47 | 27 | 1 | -8
CN(Cc1ccc(OC(F)F)cc1)C(=O)c1cccc(S(=O)(=O)N2CCN(c3ccccc3)CC2)c1 | 18 | 25 | -10 | 14 | ? | 23
O=C1N/C(=C/c2ccc(N3CCOCC3)o2)C(=O)N1c1cccc(Cl)c1 | -13 | -31 | 67* | 35 | 96* | -2
COc1ccc(C(O)c2nc(-c3cccc(F)c3)cs2)cc1 (centres undefined) | -37 | -32 | -5 | -49 | 82* | .
CN1CCN(c2ccc(CNC(=O)c3cccc4c(-c5ccc(F)c(F)c5)coc34)cc2)CC1 | -12 | 73* | -9 | -46 | -1 | .
O=C(Cn1ccc(NC(=O)OCc2ccccc2)nc1=O)NCCCN1CCCC1=O | 6 | 0 | -2 | 10 | 2 | -2
COc1cccc(C(=O)N/N=C(/c2ccccc2)c2ccccn2)c1 | 16 | 86* | 4 | -15 | 79 | 40
O=[N+]([O-])c1ccc(O)c(Nc2ncnc3ccc(Br)cc23)c1 | -38 | 20 | 58* | -4 | 18 | 10
CCOC(=O)C(=CNc1ccc(-c2ccco2)c(Cl)c1)C(=O)OCC | 16 | -7 | 3 | -25 | -9 | 47*
COc1ccc(NC(=O)c2cccc(S(=O)(=O)N3CCOCC3)c2)cc1 | 14 | -19 | -5 | -58 | -16 | -15
O=C1Nc2cc(C(=O)NCCCN3CCOCC3)ccc2S/C1=C/c1cccc(Cl)c1 | -11 | 107* | -5 | -2 | 10 | 3
Cc1ccc(-n2c(=O)c3c(c4cc(C)ccc4n3C)n(CC(=O)NCC3CCCO3)c2=O)cc1 (centres undefined) | 9 | 16 | -6 | 23 | 6 | 49*

Compound activity from PubChem BioAssay.
